This is a sample that favours compounds with a hit; in the whole collection about 2.3% have one here.
aSyn UTR inh: MLPCN primary screen, SNCA 5' untranslated region; alpha-synuclein 5'UTR reporter, inhibitor activity; inhibition, % (tested at 7.5 µM); actives 0.82% (n = 300,000); AID 1813, 2009; in the data active = inhibition above about 60%; inconclusive = no clear call, values can overlap the other calls;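 note: H4 neuroglioblastoma cells stably carrying SNCA 5'UTR luciferase fusion; 0% = DMSO wells and 100% = positive control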
697 NFkB inh: inhibitors of PMA/ionomycin-induced NF-kB reporter, 697 cells, primary screen, B-cell NF-kB inhibitor project, cell-based, luminescence, uHTS; 697 B-cell NF-kB luciferase reporter, 16 h; inhibition, % at 4 µM; actives 0.33% (n = 330,000); AID 435022, 2010; in the data active = inhibition above about 35%
H9c2 TAG inh: inhibitors of triacylglycerol accumulation, primary screen, cell-based, uHTS, fluorescence, H9c2 | inhibition, % at 12.5 µM | H9c2 cells, Nile Red lipid (TAG) fluorescence; cells loaded with 200 µM oleic acid | actives 0.66% (n = 230,000);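 active = pattern-corrected inhibition of lipid staining of at least 50% with the nuclear-stain viability signal not falling by more than 50%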;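 note: 0% = DMSO wells and 100% = triacsin C control wells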
Jurkat NFkB inh: inhibitors of induced NF-kB luciferase reporter, primary screen, TCR NF-kB activation inhibitor project, cell-based, luminescence, uHTS. actives 0.53% (n = 330,000). inhibition, % at 4 µM. Jurkat, PMA/ionomycin-induced NF-kB luciferase reporter; in the data active = inhibition above about 50%
Shn3 3UTR inh: reduction of Shn3 3'UTR firefly luciferase signal, primary screen, Schnurri-3 inhibitor project, cell-based, Clone20 osteoblasts, set 2; actives 0.52% (n = 360,000); Clone20 osteoblast Shn3 3'UTR firefly luciferase, 24 h; inhibition, % at 12.5 µM; AID 588674, 2011;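 active = mean inhibition of at least 75% with every replicate also reaching 75%; inconclusive = mean inhibition at least 75% but some replicate below; inactive = mean inhibition below 75%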;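 note: 0% = median of neutral control wells and 100% = pilot-screen positive control compound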
Gli-Sufu block: Gli-Sufu pathway antagonists, primary screen, luciferase luminescence, Sufu-KO-LIGHT cells, uHTS; Sufu-KO-LIGHT fibroblasts, Gli luciferase reporter luminescence; inhibition, % at 5 µM; actives 0.74% (n = 340,000); AID 588413, 2011;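 active = inhibition above about 55%, limit read from the data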;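 note: 0% = DMSO-treated cells and 100% = wells with medium but no cells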
697 NFkB conf: PMA/ionomycin-induced NF-kB reporter inhibitors, 697 retest, confirmation, B-cell NF-kB inhibitor project, cell-based, luminescence, single concentration. shares compounds with 697 NFkB inh. 697 B-cell NF-kB luciferase, 16 h. inhibition, % at 4 µM. actives 35% (n = 2,000); in the data active = inhibition mostly above about 28%, no sharp cut-off; inactive = mostly below about 22%
Numbers without * were called inactive.

What do the screens show for `Oc1ccc(N=Nc2ccc3c(c2)OCO3)c2ccccc12`?
aSyn UTR inh: 8; 697 NFkB inh: -306; Jurkat NFkB inh: 16; 697 NFkB conf: -22

What do the screens show for `COc1ccc(-c2onc3ccc(Br)cc23)cc1`?
aSyn UTR inh: -23; 697 NFkB inh: 3; H9c2 TAG inh: 7; Jurkat NFkB inh: -7; Shn3 3UTR inh: 1; Gli-Sufu block: -12

How did O=C(O)C1=C(C(=O)Nc2cc(C(F)(F)F)ccc2Cl)CCCC1 do in these assays?
aSyn UTR inh: -11; 697 NFkB inh: 37*; H9c2 TAG inh: 9; Jurkat NFkB inh: -3; Shn3 3UTR inh: -6; Gli-Sufu block: -10; 697 NFkB conf: 6

What do the screens show for `COc1ccc(COc2cc(-c3cccc(OC)c3)nc3ccc(NC(=O)c4ccccc4)cc23)cc1`?
aSyn UTR inh: -1; 697 NFkB inh: 40*; Jurkat NFkB inh: 4; Shn3 3UTR inh: 8; Gli-Sufu block: -3; 697 NFkB conf: 20

How did CCN(CC)CCCN(C(=O)c1ccc(Br)cc1)c1nc(-c2ccc(OC)cc2)cs1 do in these assays?
aSyn UTR inh: 18; 697 NFkB inh: -4; H9c2 TAG inh: 40; Jurkat NFkB inh: -6; Shn3 3UTR inh: 39; Gli-Sufu block: 40

Results for COc1ccc(/C=N/NC(=O)c2cnccn2)cc1O ?
aSyn UTR inh: -63; 697 NFkB inh: -37; Jurkat NFkB inh: -18; Shn3 3UTR inh: -47; Gli-Sufu block: -12

Results for CC(C)OC(=O)c1ccc(NC(=O)c2ccccc2)cc1 ?
aSyn UTR inh: -78; 697 NFkB inh: -61; Jurkat NFkB inh: -78; Shn3 3UTR inh: -33; Gli-Sufu block: -79

What do the screens show for `Nc1c(C(=O)NCc2ccccc2)c2nc3ccccc3nc2n1-c1ccc2c(c1)OCO2`?
aSyn UTR inh: 9; 697 NFkB inh: -12; Jurkat NFkB inh: -18; Shn3 3UTR inh: 14; Gli-Sufu block: 10

How did O=C(O)c1cccc(Nc2nc3ccccc3nc2NS(=O)(=O)c2cccs2)c1 do in these assays?
aSyn UTR inh: -5; 697 NFkB inh: -16; Jurkat NFkB inh: 2; Shn3 3UTR inh: -1; Gli-Sufu block: 9

How did COCCNC(=O)CCCn1c(=O)c2cc(OC)c(OC)cc2n(CC(=O)c2ccccc2)c1=O do in these assays?
aSyn UTR inh: 14; 697 NFkB inh: 18; H9c2 TAG inh: 11; Jurkat NFkB inh: 9; Shn3 3UTR inh: 6; Gli-Sufu block: 2

What do the screens show for `N#CC1=C(N)OC2=C(CC/C2=C\c2ccc(F)cc2)C1c1ccc(F)cc1` (stereo not drawn)?
aSyn UTR inh: -3; 697 NFkB inh: 0; Jurkat NFkB inh: 3

How did CC(=O)c1ccc(Sc2nnnn2-c2ccccc2)c([N+](=O)[O-])c1 do in these assays?
aSyn UTR inh: -8; 697 NFkB inh: -10; Jurkat NFkB inh: 2; Shn3 3UTR inh: 21; Gli-Sufu block: 2

Results for CCOc1ccc(/C=C\C(C)=N\O)cc1 ?
aSyn UTR inh: -150; 697 NFkB inh: -133; Jurkat NFkB inh: -93; Shn3 3UTR inh: -69; Gli-Sufu block: -66

What do the screens show for `O=C(Nc1ccc(-c2nc3ccccc3s2)cc1)C1=COCCO1`?
aSyn UTR inh: 94*; 697 NFkB inh: -300; Jurkat NFkB inh: -61; Shn3 3UTR inh: 70; Gli-Sufu block: 44; 697 NFkB conf: -290

How did COC(=O)CCCC1=CC2=C(c3ccccc3)C(=O)C(C)(OC(=O)C3CCCC3)C(=O)C2=CN1Cc1ccc(OC)cc1 (stereo not drawn) do in these assays?
aSyn UTR inh: -1; 697 NFkB inh: -18; H9c2 TAG inh: 12; Jurkat NFkB inh: -2; Shn3 3UTR inh: -49; Gli-Sufu block: -11

How did CC(=O)c1ccc(N2CCN(c3ccc(S(=O)(=O)NCCCN(C)C)cc3[N+](=O)[O-])CC2)cc1 do in these assays?
aSyn UTR inh: -16; 697 NFkB inh: -40; H9c2 TAG inh: 2; Jurkat NFkB inh: -1; Shn3 3UTR inh: inconclusive; Gli-Sufu block: 23
